Tg IFNy HTS = inhibitors of Toxoplasma gondii growth with IFN-gamma | AID 1259416 | activity change, negative = inhibition, % (no concentration beside the values) | Toxoplasma gondii growth in IFN-gamma-treated host cells; stronger effect = lower value | actives 3.8% (n = 69,000); in the data active means activity change below about -70%, passing the limit was not always enough;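 further: host cells are HeLa cells infected with Toxoplasma gondii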
Active calls of the source: *. The full list was thinned out, with hits kept by preference.

Results for COc1ccc(CNC(=O)Cn2ncc3c(N4CCCCC4)ncnc32)c(OC)c1 ?
Tg IFNy HTS: 30

What do the screens show for `COc1ccc(CN2COc3ccc(Cl)cc3C2)cc1`?
Tg IFNy HTS: -89*

What do the screens show for `COc1ccc(CNC(=O)Cn2ncc3c(N4CCCCC4)ncnc32)cc1OC`?
Tg IFNy HTS: 170

Results for O=C(CCn1cc(Cl)cn1)N1CC[C@@H](c2ccc3c(c2)OCO3)[C@H](O)C1 ?
Tg IFNy HTS: -10

What do the screens show for `COC(=O)c1[nH]ncc1CN(C)C1CCCc2ccccc21` (stereo not drawn)?
Tg IFNy HTS: 21

How did Fc1cnc(N2CCC[C@]3(C[C@@H](Oc4ccccn4)CO3)C2)nc1 do in these assays?
Tg IFNy HTS: -18

How did Cc1oc(-c2ccc(C(=O)NC(C)CCc3ccccc3)cc2)nc1CN1CCc2ccccc21 (stereo not drawn) do in these assays?
Tg IFNy HTS: -10

What do the screens show for `Cc1occc1C(=O)N1C[C@H](Oc2ccccn2)[C@@H]2OCCC[C@@H]21`?
Tg IFNy HTS: -5

What do the screens show for `CC(Sc1nnc(-c2ccccc2)c(-c2ccccc2)n1)C(=O)Nc1nccs1` (stereo not drawn)?
Tg IFNy HTS: 24

What do the screens show for `Cc1oc2cc(O)cc(O)c2c(=O)c1-c1ccccc1`?
Tg IFNy HTS: 261

Results for COc1ccccc1NC(=O)C(=O)NCCc1sc(-c2cccc(C)c2)nc1C ?
Tg IFNy HTS: 56

Results for NC(=O)C1(N2CCCCC2)CCN(c2ccc(NC(=O)c3cccc(Cl)c3)cc2C(=O)O)CC1 ?
Tg IFNy HTS: 4

What do the screens show for `Cc1[nH]c(/C=C2\C(=O)Nc3ccc(S(=O)(=O)N(C)c4cccc(Cl)c4)cc32)c(C)c1C(=O)N1CCN(C)CC1`?
Tg IFNy HTS: -64

How did CCOc1ccc(-c2nc(Cn3nnc(C(=O)Nc4ccc(C)cc4C)c3C)c(C)o2)cc1 do in these assays?
Tg IFNy HTS: 60

Results for Cc1cccnc1C(O)c1cccc(F)c1N1CCN(Cc2cnc(N(C)C)nc2)CC1 (stereo not drawn) ?
Tg IFNy HTS: 5

Results for CC1Cc2cc(C(O)CN3CCN(c4nc5ccccc5o4)CC3)ccc2O1 (stereo not drawn) ?
Tg IFNy HTS: -1

Results for COc1ccc(S(=O)(=O)N(C)CC(=O)NCC2CCCO2)cc1 (stereo not drawn) ?
Tg IFNy HTS: 18

How did CCN1c2cc(C)ccc2-n2cccc2C12CCN(C(=O)NCc1ccccc1)CC2 do in these assays?
Tg IFNy HTS: 60

Results for COc1ccccc1-c1ccc2c(c1)O[C@H](CN(C)CC1CCOCC1)[C@@H](C)CN([C@@H](C)CO)S2(=O)=O ?
Tg IFNy HTS: -19

How did COc1ccc(-c2nc(Nc3ccc(F)cc3)c3ccccc3n2)cc1 do in these assays?
Tg IFNy HTS: -28

Results for Cc1cccc(C)c1NC(=O)CN1CCC(Nc2nc3c(c(=O)[nH]2)CCCC3)CC1 ?
Tg IFNy HTS: -13

How did Cc1c(C(=O)Cn2ccnc2)sc2ccc(Cl)cc12 do in these assays?
Tg IFNy HTS: -18

How did Cc1ccccc1C(NC(=O)COc1ccc2nsnc2c1)c1ccncc1 (stereo not drawn) do in these assays?
Tg IFNy HTS: 3

Results for CNC(=O)C[C@@H]1C[C@@H]2CN(S(=O)(=O)c3ccccc3)C[C@@H]2O1 ?
Tg IFNy HTS: 6

How did CC(C)CN1C(=O)CCc2cc(NS(=O)(=O)c3cccc(Cl)c3)ccc21 do in these assays?
Tg IFNy HTS: -80*

What do the screens show for `CC(C)C[C@H](NC(=O)CNC(=O)c1cc(Cl)ccc1Cl)B(O)O`?
Tg IFNy HTS: -79*

What do the screens show for `O=C(CC1COCCN1)NCCCn1ccnc1` (stereo not drawn)?
Tg IFNy HTS: -5

How did CCOC(=O)[C@@]12CCCN(S(=O)(=O)C3CC3)C[C@@H]1CN(C(C)=O)C2 do in these assays?
Tg IFNy HTS: 77

How did CCOc1cccc(C2c3[nH]c4ccccc4c3CCN2C(=O)c2ccc(Br)cc2)c1 (stereo not drawn) do in these assays?
Tg IFNy HTS: -98*

How did COc1ccc(C(=O)NCCc2csc(-c3cccc(F)c3)n2)cc1 do in these assays?
Tg IFNy HTS: 7

How did N#C/C(=C\c1ccc(O)c(O)c1)C(=O)NC1CCC(CC2CCC(NC(=O)/C(C#N)=C/c3ccc(O)c(O)c3)CC2)CC1 (stereo not drawn) do in these assays?
Tg IFNy HTS: -80*

How did CC1CCCC(C)N1C(=S)NCCCN1CCOCC1 (stereo not drawn) do in these assays?
Tg IFNy HTS: -80*

Results for O=C(NCCc1csc(-c2ccc(C(F)(F)F)cc2)n1)C(=O)Nc1ccccc1 ?
Tg IFNy HTS: -17

How did Cc1ccccc1-c1ccc2c(c1)O[C@H](CN(C)C(=O)Nc1ccc(C(F)(F)F)cc1)[C@@H](C)CN([C@H](C)CO)S2(=O)=O do in these assays?
Tg IFNy HTS: -97*

How did COc1ccc(-c2cnccc2N)cn1 do in these assays?
Tg IFNy HTS: 6

How did COc1ccc(CNC(=O)c2ccc(-c3nc(CN4CCc5ccccc54)c(C)o3)cc2)cc1OC do in these assays?
Tg IFNy HTS: 142

Results for CCc1cc(N2CCC(c3nn(C)c(=O)n3-c3ccccc3)CC2)ncn1 ?
Tg IFNy HTS: -9

Results for Nc1ncnc2c1ncn2[C@H]1CC[C@@H](CO)O1 ?
Tg IFNy HTS: 11

What do the screens show for `COc1ccc(C#Cc2cccc(-c3nc(C(=O)N4CCN(Cc5ccccc5)CC4)cc4c3[C@@H](CCO)N(S(=O)C(C)(C)C)C4)c2)cc1OC` (stereo partly drawn)?
Tg IFNy HTS: -48

What do the screens show for `CCCc1nc(CNC(=O)c2cc3n(n2)CCCN(C(C)=O)C3)cs1`?
Tg IFNy HTS: 31

How did OC(CNCCNc1ncccc1C(F)(F)F)Cn1ccc2ccccc21 (stereo not drawn) do in these assays?
Tg IFNy HTS: -82*

How did COc1cc2c(cc1OC)CN(Cc1c(C(C)C)[nH]c3ncccc13)CC2 do in these assays?
Tg IFNy HTS: -38

How did Cc1cc(C)c(NC(=O)CN2C(=O)CCc3cc(S(=O)(=O)N4CCCCC4C)ccc32)c(C)c1 (stereo not drawn) do in these assays?
Tg IFNy HTS: -43

What do the screens show for `CCC(=O)NCc1cccc(-c2ccc(OC)cc2OC)c1`?
Tg IFNy HTS: -1

Results for O=C(NO)c1cnc(N2CCN(S(=O)(=O)c3ccc4ccccc4c3)CC2)nc1 ?
Tg IFNy HTS: -70

What do the screens show for `CO[C@@H]1CN(C)C(=O)c2cc(NC(=O)Nc3c(C)noc3C)ccc2OC[C@H](C)NC[C@H]1C`?
Tg IFNy HTS: 207

What do the screens show for `O=C(Nc1ccccc1C(=O)NCc1cccnc1)c1cc2ccccc2o1`?
Tg IFNy HTS: -35

Results for COc1cccc(-c2cnc(N(C)C)nc2C2CCCN(C(=O)Cc3c(C)noc3C)C2)c1 (stereo not drawn) ?
Tg IFNy HTS: -13

What do the screens show for `COc1cccc(OC)c1-c1n[nH]c2ccc(C)cc12`?
Tg IFNy HTS: -18

What do the screens show for `O=C(NCCc1ccccc1F)N1CCCn2cncc2C1`?
Tg IFNy HTS: -4

How did CN(C)c1cncc(-c2cccc(-n3cccn3)c2)n1 do in these assays?
Tg IFNy HTS: 190

What do the screens show for `COc1ccc(NC(=O)c2nnn(Cc3nc(-c4cccc(OC)c4OC)oc3C)c2C)cc1Cl`?
Tg IFNy HTS: 32

What do the screens show for `CC(C)CS(=O)(=O)N1CCC2(CC1)[C@H]1CN(c3ncccn3)C[C@@H]1C(=O)N2C`?
Tg IFNy HTS: 4

What do the screens show for `CSc1ccc(CNC(=O)c2c(C)noc2C)s1`?
Tg IFNy HTS: -33

What do the screens show for `COC(=O)c1c(NCc2cccnc2)c2cccc(Cl)c2[nH]c1=O`?
Tg IFNy HTS: 17

What do the screens show for `CCCCC(CC)CN=C(N)NC(N)=NCCCCCCN=C(N)NC(N)=NCC(CC)CCCC` (stereo not drawn)?
Tg IFNy HTS: -79*

Results for CCC(C)[C@H]1O[C@]2(C=C[C@@H]1C)C[C@@H]1C[C@@H](C/C=C(\C)[C@@H](OC3C[C@H](OC)C(O[C@H]4C[C@H](OC)[C@@H](NC(C)=O)[C@H](C)O4)[C@H](C)O3)[C@@H](C)/C=C/C=C3\CO[C@@H]4[C@H](O)C(C)=C[C@@H](C(=O)O1)[C@]34O)O2 (stereo partly drawn) ?
Tg IFNy HTS: 13

Bioassay records as filed in PubChem.
